Screens deposited in PubChem BioAssay by National Center for Advancing Translational Sciences (NCATS).
IMPase Li cell: cell-permeable IMPase inhibitors with lithium potentiation. CHO-M1 cells, IP1 TR-FRET (IP-One), carbachol + lithium. AID 1457. 210,000 compounds, 0.35% hits. Potency, µM (doses to about 59.4 µM), most hits filed as inhibitors;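 further: IP1 builds up when IMPase is blocked and the TR-FRET signal falls; nearly all actives have a fitted effect of over 50% in size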
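IP1 accumulation measured by competitive TR-FRET in lysed CHO-M1 cells after 30 min compound exposure at 37C, with a small lithium addition to potentiate weak responses. Hill-equation AC50 from ratio and donor-channel data.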
ALOX12 inhib: blocks human 12-lipoxygenase activity | P18054 | purified 12-hLO, xylenol orange hydroperoxide absorbance | Potency, µM (top dose mostly 57.1 µM), actives largely listed as inhibitors | 150,000 compounds, 0.12% hits | AID 1452; further: nearly all actives have a fitted effect of over 55% in size
Target sequence (P18054 whole entry, looked up): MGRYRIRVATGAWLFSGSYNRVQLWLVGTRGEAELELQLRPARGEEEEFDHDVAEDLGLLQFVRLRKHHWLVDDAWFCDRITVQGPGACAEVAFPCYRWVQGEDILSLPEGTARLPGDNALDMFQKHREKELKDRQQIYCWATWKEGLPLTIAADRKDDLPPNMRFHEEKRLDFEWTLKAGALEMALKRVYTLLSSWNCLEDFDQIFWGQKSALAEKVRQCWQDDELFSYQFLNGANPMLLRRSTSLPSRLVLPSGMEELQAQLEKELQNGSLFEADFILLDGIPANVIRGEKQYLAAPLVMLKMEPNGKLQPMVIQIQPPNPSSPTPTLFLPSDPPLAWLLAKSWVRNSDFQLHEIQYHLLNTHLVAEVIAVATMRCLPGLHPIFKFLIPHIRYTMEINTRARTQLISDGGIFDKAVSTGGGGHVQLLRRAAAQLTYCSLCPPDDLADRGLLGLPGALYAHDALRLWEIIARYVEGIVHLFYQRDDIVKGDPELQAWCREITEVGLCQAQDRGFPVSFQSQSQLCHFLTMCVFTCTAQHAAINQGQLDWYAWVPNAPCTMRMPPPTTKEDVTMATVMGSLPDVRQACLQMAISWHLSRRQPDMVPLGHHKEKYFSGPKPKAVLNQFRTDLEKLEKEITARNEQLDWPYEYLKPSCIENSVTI
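Purified human 12hLO (150 nM final) was preincubated with compounds for 15 min at room temperature in 25 mM Hepes pH 7.0, 0.01% Triton X-100, then reacted with 40 uM arachidonic acid for 30 min. Hydroperoxide was detected with ferrous iron/xylenol orange.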
ALOX15B inhib: 15-hLO-2 (ALOX15B) enzyme inhibition; O15296; purified 15hLO-2, xylenol orange hydroperoxide absorbance; Potency, µM (titrated, usually from 57.1 µM), usual class: inhibitors; 110,000 compounds, 0.56% hits; further: nearly all actives have a fitted effect of over 60% in size
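Enzyme 50 nM, AA 45 uM, 25 mM Hepes pH 7.5 + 0.01% Triton X-100; cpd preinc 15 min RT, rxn 90 min RT; stop/detect with 200 uM XO + 300 uM Fe(II) in 50 mM H2SO4, 30 min; A573/A405.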
HPGD inh: inhibitors of human 15-hydroxyprostaglandin dehydrogenase (HPGD). 150,000 compounds, 4.3% hits. Potency, µM, most hits filed as inhibitors. P15428. purified HPGD, NADH fluorescence kinetic, PGE2 substrate. AID 894; active means well fitted inhibition curve with a large enough effect, not every such curve was filed as active; inconclusive means small, poorly fitted or top-dose-only effect, or another doubt; inactive means no such curve, though single readings can be large or run the other way
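NADH formation kinetics: reaction with 30 uM PGE2 and 1 mM NAD+ (final), 20 nM enzyme, Tris-HCl pH 8 with Tween 20, after 15 min compound preincubation at room temperature. Fluorescence change, last versus first of five reads.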
IMPase cell inh: cell-permeable inhibitors of inositol monophosphatase (IMPase); P97697; CHO-M1 cells, IP1 accumulation, HTRF TR-FRET ratio; inhibition (IP1 accumulation), % at 46.1 µM; 120,000 tested, under 10 active; AID 901; active means well fitted curve in the direction sought with a large enough effect in the signal ratio, not every such curve was filed as active; inconclusive means small, poorly fitted or top-dose-only effect, or a change in a side signal; inactive means no such curve, though single readings can be large or run the other way; the % refers to the signal ratio;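 further: cells stimulated with carbachol in lithium chloride buffer; higher means more IMPase inhibition seen as more IP1 and lower FRET ratio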
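Seeded CHO-M1 cells were dosed with compound at up to 46 uM, stimulated with carbachol for 30 min, then lysed in IP-One detection reagents. Higher IP1 lowers the TR-FRET signal.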
PNC assembly inh: inhibitors of perinucleolar compartment assembly. PC3M PTB-GFP, PNC prevalence imaging, 16 h; hits give low values. AID 2417. activity change (PNC), negative = inhibition, % at 10 µM. 140,000 compounds, 3.1% hits;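 active means readout at or below -70, meaning at least 70% loss of cells showing the perinucleolar compartment, a nuclear body marking cancer cells; inconclusive means readout between -30 and a set limit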
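Compounds are pinned in duplicate onto adhered PC3M cells stably expressing GFP-tagged PTB and incubated 16 h at 37 C. Cells are then fixed, nuclei stained with Hoechst, and PNC-positive cells counted.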
Each line names hits and unclear results; the compound was inactive in the other large screens. Only some compounds are listed: those with a hit (about 5.3% of all), similar ones and a draw of the others. Unless noted, the call rests on the fitted dose curve; in most records, active means well fitted curve in the direction sought with a large enough effect; inconclusive means small, poorly fitted or top-dose-only effect, or another doubt; inactive means no such curve, though single readings can be large; an effect the other way counts as inactive or inconclusive.

CC(C)CNC(=O)c1ccc(Cl)c(Cl)c1	HPGD inh 22µM
COC(=O)C(Cc1ccccc1)NC(=S)NC(=O)c1ccccc1 (stereo not drawn)	none (no result: ALOX12 inhib, ALOX15B inhib, HPGD inh, IMPase cell inh, PNC assembly inh)
CCOC(=O)N1CCN(c2c(-c3ccc(C(C)C)cc3)c(=O)c2=O)CC1	ALOX12 inhib inconclusive
CC(C)NS(=O)(=O)c1ccc(CCC(=O)Nc2ccc3c(c2)OCO3)cc1	PNC assembly inh inconclusive
Cc1ccccc1-c1nnc(SCc2ccccc2F)o1	HPGD inh 15.8µM
COc1ccc(NC(=O)C(=O)NNC(=O)c2cccs2)cc1	PNC assembly inh -93 (no result: ALOX15B inhib, IMPase cell inh)
CCCNC(=O)c1ccc2c(c1)ncn2-c1cc(C)cc(C)c1	none (no result: ALOX12 inhib, ALOX15B inhib, HPGD inh, IMPase cell inh, PNC assembly inh)
O=C(COC(=O)c1cccs1)NCC1CCCCC1	none (no result: ALOX12 inhib, ALOX15B inhib, HPGD inh, IMPase cell inh, PNC assembly inh)
CCc1nnc(NC(=O)C2COc3ccccc3O2)s1 (stereo not drawn)	PNC assembly inh -80
COC(=O)C1=C(N)Oc2cc(C)n(Cc3cccnc3)c(=O)c2C1c1ccc(OC)c(OC)c1OC (stereo not drawn)	PNC assembly inh inconclusive
Cc1nc(N2CCN(S(=O)(=O)c3ccc(F)cc3)CC2)c2c(-c3cccs3)csc2n1	none (no result: ALOX12 inhib, ALOX15B inhib, HPGD inh, IMPase cell inh, PNC assembly inh)
NC(=S)NCCCC(N)C(=O)O (stereo not drawn)	none (no result: ALOX12 inhib, ALOX15B inhib, IMPase cell inh, PNC assembly inh)
CCOC(=O)Cn1cnc2c(nnn2Cc2ccc(Cl)cc2)c1=O	none
O=c1c2cnn(-c3ccccc3)c2ncn1Cc1cccc(Cl)c1	PNC assembly inh -108
CCCC(=O)Nc1cc(C(F)(F)F)ccc1N1CCOCC1	none (no result: ALOX12 inhib, ALOX15B inhib, HPGD inh, IMPase cell inh, PNC assembly inh)
COc1ccccc1Cn1nnc2c(=O)[nH]c(C3CCN(C(=O)c4ccc(C)cc4)CC3)nc21	HPGD inh inconclusive
CCOC(=O)C1CCCN(C(=O)COC(=O)C2=COCCO2)C1 (stereo not drawn)	none
CC(=O)NCCC(Cc1ccccc1)c1ccco1 (stereo not drawn)	PNC assembly inh -100 (no result: ALOX15B inhib)
Cc1cccc(Nc2nnc(SCc3cc(=O)n4cc(C)ccc4n3)s2)c1	HPGD inh 16µM, PNC assembly inh inconclusive (no result: ALOX15B inhib, IMPase cell inh)
COc1ccc(S(=O)(=O)N(C)c2ccc(C(=O)N3CCOCC3)cc2)cc1	HPGD inh 6.3µM, PNC assembly inh inconclusive
C=CCN1C(=O)C2(/C(=C(\O)c3ccc4c(c3)OCCO4)C(=O)C(=O)N2CCCOC)c2ccccc21 (stereo not drawn)	PNC assembly inh -96
Clc1ccc(C[n+]2csc3ccccc32)cc1	ALOX12 inhib inconclusive, HPGD inh 16µM (no result: ALOX15B inhib, IMPase cell inh)
CCc1cccc(CC)c1NC(=O)COC(=O)c1ccc(F)c(S(=O)(=O)N(CC)CC)c1	none (no result: ALOX15B inhib)
COc1cc2cc(C(=O)O)[nH]c2c(OC)c1OC	HPGD inh inconclusive, PNC assembly inh -97
COC(=O)CCC/C=C1/SCC(NC(=O)c2ccccc2)C1=O (stereo not drawn)	ALOX15B inhib inconclusive, HPGD inh 25.1µM
CCCCC(=O)N1CCCC(c2nc3c(nnn3Cc3cc(C)ccc3C)c(=O)[nH]2)C1 (stereo not drawn)	HPGD inh 2.2µM, PNC assembly inh inconclusive
COc1ccc(OCC(=O)NNC(=O)c2cccc(S(=O)(=O)N(C)C)c2)cc1	none (no result: ALOX15B inhib)
COc1cc(/C=C2\SC(=N)N(c3ccc4c(c3)OCO4)C2=O)cc(OC)c1O	HPGD inh 4µM (no result: ALOX15B inhib, IMPase cell inh)
COc1ccccc1N1CCN(CC(O)COc2ccc(Cl)c(C)c2)CC1 (stereo not drawn)	none (no result: IMPase Li cell, ALOX12 inhib, ALOX15B inhib, HPGD inh, PNC assembly inh)
COc1cc(NC(=O)CSc2nc(-c3ccco3)cc(C(F)(F)F)n2)cc(OC)c1OC	none (no result: IMPase Li cell, ALOX12 inhib, ALOX15B inhib, HPGD inh, PNC assembly inh)
COc1ccc(CNC(=O)c2sc(=S)n(-c3ccc(OC)cc3)c2N)cc1	ALOX15B inhib inconclusive, HPGD inh 31.6µM, PNC assembly inh inconclusive
Cc1nnc2n1NC(c1ccc(Cl)cc1)C(C(=O)N1CCC(C)CC1)S2 (stereo not drawn)	PNC assembly inh -112
CN(c1ccc(O)cc1)c1nc(-c2cccs2)cs1	none (no result: ALOX12 inhib, ALOX15B inhib, HPGD inh, IMPase cell inh, PNC assembly inh)
COc1ccccc1Cn1nnc2c(=O)[nH]c(C3CCN(C(=O)c4ccccc4Cl)CC3)nc21	HPGD inh 14µM
COc1ccc(C(=O)N2CCCC2)cc1	HPGD inh 6.3µM
COc1ccc(-c2nnc(SCc3c(C)noc3C)o2)cc1	none (no result: ALOX12 inhib, ALOX15B inhib, HPGD inh, IMPase cell inh, PNC assembly inh)
